Tests used:
[1] = biological target: Sphingosine kinase 1 (Homo sapiens) (UniProt Q9NYA1); conditions: at 1 µM;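 note: mean SPHK1 inhibition value reported from the GSK PKIS kinase panel screen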
[2] = biological target: T1, Sphingosine kinase 2 (Homo sapiens) (UniProt Q9NRA0); conditions: at 0.1 µM
T1 sequence (whole entry): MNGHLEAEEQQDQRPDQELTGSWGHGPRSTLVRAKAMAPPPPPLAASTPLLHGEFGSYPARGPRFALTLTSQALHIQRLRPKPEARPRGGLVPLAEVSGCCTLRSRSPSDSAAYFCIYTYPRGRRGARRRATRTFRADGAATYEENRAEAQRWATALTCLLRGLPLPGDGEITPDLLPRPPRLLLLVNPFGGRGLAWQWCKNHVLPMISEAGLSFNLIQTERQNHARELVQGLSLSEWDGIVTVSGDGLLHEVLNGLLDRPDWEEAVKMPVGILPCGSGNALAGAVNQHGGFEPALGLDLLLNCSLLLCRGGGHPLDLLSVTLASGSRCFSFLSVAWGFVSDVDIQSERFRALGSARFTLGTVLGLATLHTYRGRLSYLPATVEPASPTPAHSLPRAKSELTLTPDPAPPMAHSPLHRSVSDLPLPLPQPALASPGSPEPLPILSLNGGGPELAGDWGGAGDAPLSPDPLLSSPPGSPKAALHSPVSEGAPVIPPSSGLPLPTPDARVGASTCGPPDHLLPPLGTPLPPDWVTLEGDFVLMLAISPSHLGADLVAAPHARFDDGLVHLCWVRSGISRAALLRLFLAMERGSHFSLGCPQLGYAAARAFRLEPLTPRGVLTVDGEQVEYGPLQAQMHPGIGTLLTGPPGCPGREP

[3] = biological target: T1, Sphingosine kinase 2 (Homo sapiens); conditions: at 1 µM
[4] = biological target: Casein kinase II subunit alpha (Homo sapiens) (UniProt P68400); conditions: at 0.1 µM
[5] = biological target: Casein kinase II subunit alpha (Homo sapiens) (UniProt P68400); conditions: at 1 µM
[6] = biological target: T2, Inhibitor of nuclear factor kappa-B kinase subunit alpha (Homo sapiens) (UniProt O15111); conditions: at 0.1 µM
T2 sequence (whole entry): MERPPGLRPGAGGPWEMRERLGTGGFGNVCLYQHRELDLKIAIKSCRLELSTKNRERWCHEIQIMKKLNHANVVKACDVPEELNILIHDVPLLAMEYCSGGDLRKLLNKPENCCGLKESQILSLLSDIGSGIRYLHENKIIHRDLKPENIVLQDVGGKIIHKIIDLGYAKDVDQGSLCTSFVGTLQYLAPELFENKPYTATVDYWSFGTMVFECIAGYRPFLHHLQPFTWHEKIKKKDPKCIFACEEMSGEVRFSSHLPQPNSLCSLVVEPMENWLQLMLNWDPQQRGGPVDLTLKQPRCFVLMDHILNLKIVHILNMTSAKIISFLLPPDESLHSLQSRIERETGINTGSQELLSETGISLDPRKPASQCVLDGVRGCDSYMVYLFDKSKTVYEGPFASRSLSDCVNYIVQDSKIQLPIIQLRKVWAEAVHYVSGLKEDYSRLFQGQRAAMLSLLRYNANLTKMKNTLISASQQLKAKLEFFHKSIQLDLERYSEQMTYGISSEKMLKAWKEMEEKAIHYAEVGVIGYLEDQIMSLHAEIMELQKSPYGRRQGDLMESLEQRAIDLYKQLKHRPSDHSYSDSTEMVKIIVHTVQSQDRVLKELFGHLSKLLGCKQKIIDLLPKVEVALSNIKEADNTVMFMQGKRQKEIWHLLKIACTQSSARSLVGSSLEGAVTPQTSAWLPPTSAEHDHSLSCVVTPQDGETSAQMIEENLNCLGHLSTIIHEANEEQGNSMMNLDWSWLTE

[7] = biological target: T2, Inhibitor of nuclear factor kappa-B kinase subunit alpha (Homo sapiens); conditions: at 1 µM
[8] = biological target: T3, Inhibitor of nuclear factor kappa-B kinase subunit beta (Homo sapiens) (UniProt O14920); conditions: at 0.1 µM
T3 sequence (whole entry): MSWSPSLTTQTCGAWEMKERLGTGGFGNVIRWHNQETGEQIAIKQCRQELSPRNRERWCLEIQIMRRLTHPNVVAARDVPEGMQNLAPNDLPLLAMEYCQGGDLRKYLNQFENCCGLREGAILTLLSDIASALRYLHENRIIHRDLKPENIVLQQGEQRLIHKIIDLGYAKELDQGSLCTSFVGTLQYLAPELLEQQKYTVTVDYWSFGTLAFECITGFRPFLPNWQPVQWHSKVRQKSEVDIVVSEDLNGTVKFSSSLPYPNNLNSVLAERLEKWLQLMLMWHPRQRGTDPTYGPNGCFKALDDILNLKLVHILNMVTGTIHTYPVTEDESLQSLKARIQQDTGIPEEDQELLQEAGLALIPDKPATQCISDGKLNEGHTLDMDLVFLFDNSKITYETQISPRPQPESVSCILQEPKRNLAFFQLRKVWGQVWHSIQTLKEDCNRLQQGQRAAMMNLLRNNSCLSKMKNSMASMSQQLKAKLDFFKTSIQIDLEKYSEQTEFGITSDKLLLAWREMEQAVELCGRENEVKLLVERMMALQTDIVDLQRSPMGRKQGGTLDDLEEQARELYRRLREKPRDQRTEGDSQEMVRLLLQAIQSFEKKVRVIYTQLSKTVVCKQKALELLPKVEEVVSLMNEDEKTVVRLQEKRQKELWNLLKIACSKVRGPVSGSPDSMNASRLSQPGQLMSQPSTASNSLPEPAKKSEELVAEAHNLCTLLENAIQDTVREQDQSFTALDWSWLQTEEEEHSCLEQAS

[9] = biological target: T3, Inhibitor of nuclear factor kappa-B kinase subunit beta (Homo sapiens); conditions: at 1 µM
[10] = biological target: T4, Inhibitor of nuclear factor kappa-B kinase subunit epsilon (Homo sapiens) (UniProt Q14164); conditions: at 0.1 µM;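 note: mean inhibition of IKKε reported, from the GSK PKIS dataset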
T4 sequence (whole entry): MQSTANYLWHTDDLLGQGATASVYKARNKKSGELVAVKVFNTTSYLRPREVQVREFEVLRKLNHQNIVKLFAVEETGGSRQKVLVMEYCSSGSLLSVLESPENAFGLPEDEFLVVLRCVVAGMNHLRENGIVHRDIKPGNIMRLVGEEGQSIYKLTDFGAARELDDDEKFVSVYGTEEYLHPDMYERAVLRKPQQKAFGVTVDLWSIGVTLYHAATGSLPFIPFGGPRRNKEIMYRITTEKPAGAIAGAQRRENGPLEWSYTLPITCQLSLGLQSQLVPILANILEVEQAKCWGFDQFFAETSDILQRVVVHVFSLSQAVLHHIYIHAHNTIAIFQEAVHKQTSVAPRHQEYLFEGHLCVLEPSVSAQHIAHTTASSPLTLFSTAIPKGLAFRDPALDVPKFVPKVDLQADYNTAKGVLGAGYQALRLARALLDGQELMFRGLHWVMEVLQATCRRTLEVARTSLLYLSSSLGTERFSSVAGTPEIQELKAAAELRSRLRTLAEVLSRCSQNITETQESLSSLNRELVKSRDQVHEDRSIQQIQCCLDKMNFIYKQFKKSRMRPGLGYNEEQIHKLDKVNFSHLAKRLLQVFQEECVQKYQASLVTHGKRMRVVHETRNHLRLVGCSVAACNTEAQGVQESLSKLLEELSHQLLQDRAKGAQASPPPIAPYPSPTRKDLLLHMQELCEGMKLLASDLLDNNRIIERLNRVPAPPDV

Chain of Casein kinase II subunit alpha (Homo sapiens) (P68400 whole entry, looked up): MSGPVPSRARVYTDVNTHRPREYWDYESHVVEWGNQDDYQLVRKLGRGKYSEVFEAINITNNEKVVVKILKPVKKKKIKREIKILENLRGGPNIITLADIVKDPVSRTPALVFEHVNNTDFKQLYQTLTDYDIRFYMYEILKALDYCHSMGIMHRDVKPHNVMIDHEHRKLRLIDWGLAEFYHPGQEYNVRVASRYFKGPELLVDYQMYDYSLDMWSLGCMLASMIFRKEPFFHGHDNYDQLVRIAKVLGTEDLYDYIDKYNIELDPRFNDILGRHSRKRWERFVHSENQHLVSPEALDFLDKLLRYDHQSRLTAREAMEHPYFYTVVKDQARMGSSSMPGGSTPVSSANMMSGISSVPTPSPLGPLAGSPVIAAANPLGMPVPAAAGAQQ
Chain of Sphingosine kinase 1 (Homo sapiens) (Q9NYA1 whole entry): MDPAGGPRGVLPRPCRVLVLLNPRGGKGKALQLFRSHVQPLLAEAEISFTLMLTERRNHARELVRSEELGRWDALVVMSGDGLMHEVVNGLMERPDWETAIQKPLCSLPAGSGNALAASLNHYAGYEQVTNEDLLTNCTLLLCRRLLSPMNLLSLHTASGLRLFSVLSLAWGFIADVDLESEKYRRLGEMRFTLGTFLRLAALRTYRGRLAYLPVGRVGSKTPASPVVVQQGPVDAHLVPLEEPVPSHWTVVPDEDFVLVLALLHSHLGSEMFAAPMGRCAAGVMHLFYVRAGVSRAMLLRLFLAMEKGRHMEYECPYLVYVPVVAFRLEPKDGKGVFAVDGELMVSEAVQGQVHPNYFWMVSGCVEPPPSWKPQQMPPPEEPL

Compound	inhibition [1] [%]	inhibition [2] [%]	inhibition [3] [%]	inhibition [4] [%]	inhibition [5] [%]	inhibition [6] [%]	inhibition [7] [%]	inhibition [8] [%]	inhibition [9] [%]	inhibition [10] [%]
CN(C)CCCn1c(-c2nonc2N)nc2cnccc21	-0.88	0.92	0.09	1.4	-1.56	5.57	4.33	6.47	4.26	4.73
CN1CCN(C(=O)c2ccc(NC(=O)Nc3ccc(N(C)c4ccnc(Nc5ccc(CS(C)(=O)=O)cc5)n4)cc3)cc2)CC1	2.73	0	-0.74	7.1	2.55	3.61	9.53	3.95	5.76	4.12
COc1cc2ncn(-c3cc(OCc4ccccc4S(C)(=O)=O)c(C#N)s3)c2cc1OC	-0.15	0.46	-2.2	2.39	5	6.91	5.75	3.44	1.17	42.5
NS(=O)(=O)c1cccc(Nc2cc(-c3ccc(F)cc3)n[nH]2)c1	-0.2	0.87	-0.06	5.22	13.6	4.35	11.3	5.51	4.5	8.55
CCCN1CCCC(c2ccc(Nc3nc(Nc4cc(F)ccc4C(N)=O)c4cc[nH]c4n3)c(OC)c2)C1 (stereo not given)	3.56	1.62	-1.24	33.5	66.2	6.24	4.21	8.08	4.25	4.93
CN(C)C(=O)O[C@H]1CN[C@H](C#Cc2cc3ncnc(Nc4ccc(OCc5cccc(F)c5)c(Cl)c4)c3s2)C1	-2.15	-0.26	0.69	0.63	0.63	1.66	2.62	3.17	-7.42	1.55
CN(c1ccc(NC(=O)Nc2ccc(OC(F)(F)F)cc2)cc1)c1ccnc(Nc2cccc(S(N)(=O)=O)c2)n1	0.54	-0.4	1.23	2.7	1.68	8.41	3.54	3.29	2.85	5.07
O=C(Nc1ccc(Oc2ccc3[nH]c(NC(=O)c4ccco4)nc3c2)cc1)Nc1cc(C(F)(F)F)ccc1F	6.73	0.7	-0.32	0.08	-0.44	0.68	5.25	-0.61	-1.89	-0.79
NS(=O)(=O)c1cccc(-c2cc3ccncc3cc2OCc2ccccc2)c1	0.02	-1.2	0.96	1.61	-1.22	8.21	10.9	7.94	10.7	4.52
Cc1ccc(O)cc1Nc1ccnc2ccc(S(C)(=O)=O)cc12	-1.32	1.04	1.77	3.63	8.35	5.42	9.92	6.57	8.43	6.64
Nc1nccc(-c2c(-c3ccc(F)cc3)nn3cc(C(F)(F)F)ccc23)n1	11.1	-0.68	0	15.6	2.55	-2.07	-2.01	1.03	0.86	1.65
O=C1Nc2ccc(-c3cccnc3)cc2C1=Cc1cc(Br)c(O)c(Br)c1	-0.37	0.41	-1.79	4.96	14.5	5.26	7.66	4.92	2.14	3.51
Nc1ccc(C#Cc2cncnc2Nc2ccc(OCc3cccc(F)c3)c(Cl)c2)cc1	-2.59	-3.76	0	4.6	2.02	0.36	2.27	4.1	4.66	3.63
NS(=O)(=O)c1ccc(NC=C2C(=O)Nc3ccc4ncsc4c32)cc1	3.96	1.68	2.35	15.7	46.4	13.6	23.5	10.6	19.2	19.3
OCc1ccc(-c2nc(-c3ccccn3)c(-c3ccc4c(c3)OCO4)[nH]2)cc1	-4.68	-0.11	0.5	2.74	-0.37	6.97	8.08	5.29	4.72	4.91
Cc1ccc(NC(=O)CC2CC2)cc1-c1ccc(C(=O)NCC2CC2)cc1	-1.09	0.51	-0.13	4.55	8.23	0.25	1.31	3.09	3.67	4.09

Source: ChEMBL document CHEMBL1961873, “Compounds: GSK PKIS; Assays: Nanosyn kinase panel” (2012)
